Assay results as given in PubChem BioAssay (NCI).
Compounds without any hit were thinned out: in the full panel of roughly 83,000, 20% have a hit.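 Step 1: grow cells in 96-well plates. Step 2: add test compound at a single concentration. Step 3: incubate 48 h. Step 4: record percent growth.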 Active and inactive are the calls of the source. The calls were made as follows: active = growth percent below 10; inactive = the rest.

Assays:
Assay in all cases: NCI-60 one-dose screen, 48 h (100 = growth as untreated, 0 = no growth, -100 = all killed)
[1] = tested on: NCI-H23 lung; conditions: 10 µM unless noted
[2] = tested on: 786-0 renal; conditions: 10 µM unless noted
[3] = tested on: DU-145 prostate; conditions: 10 µM unless noted
[4] = tested on: MDA-MB-231 breast; conditions: 10 µM unless noted
[5] = tested on: SF-268 CNS; conditions: 10 µM unless noted
[6] = tested on: SF-539 CNS; conditions: 10 µM unless noted
[7] = tested on: M14 melanoma; conditions: 10 µM unless noted
[8] = tested on: HCT-15 colon; conditions: 10 µM
[9] = tested on: UACC-62 melanoma; conditions: 10 µM unless noted
[10] = tested on: LOX IMVI melanoma; conditions: 10 µM unless noted
[11] = tested on: SK-MEL-28 melanoma; conditions: 10 µM unless noted
[12] = tested on: ACHN renal; conditions: 10 µM unless noted
[13] = tested on: OVCAR-5 ovarian; conditions: 10 µM unless noted
[14] = tested on: OVCAR-3 ovarian; conditions: 10 µM unless noted
[15] = tested on: NCI/ADR-RES ovarian; conditions: 10 µM unless noted
[16] = tested on: T-47D breast; conditions: 10 µM unless noted
[17] = tested on: MDA-MB-435 melanoma; conditions: 10 µM unless noted
[18] = tested on: SW-620 colon; conditions: 10 µM unless noted
[19] = tested on: MCF7 breast; conditions: 10 µM unless noted
[20] = tested on: KM12 colon; conditions: 10 µM unless noted

SMILES | growth [1] | growth [2] | growth [3] | growth [4] | growth [5] | growth [6] | growth [7] | growth [8] | growth [9] | growth [10] | growth [11] | growth [12] | growth [13] | growth [14] | growth [15] | growth [16] | growth [17] | growth [18] | growth [19] | growth [20]
CC1(C)N=C(N)N=C(N)N1c1ccc(CCCCc2ccc(S(=O)(=O)F)cc2)c(Cl)c1 | 29.8% (inactive) | 22.1% (inactive) | 30.6% (inactive) | 34.3% (inactive) | 25.6% (inactive) | 22.9% (inactive) | 24.3% (inactive) | 29.5% (inactive) | 18.3% (inactive) | 8.78% (active) | 48.4% (inactive) | 22.1% (inactive) | 40.3% (inactive) | 35.3% (inactive) | 103% (inactive) | -0.711% (active) | 15.7% (inactive) | 17.2% (inactive) | -0.0775% (active) | 22.4% (inactive)
FC(F)=C(F)c1ccccc1 | 103% (inactive) | 101% (inactive) | 108% (inactive) | 115% (inactive) | 111% (inactive) | 103% (inactive) | 96.7% (inactive) | 107% (inactive) | 107% (inactive) | 88.6% (inactive) | 102% (inactive) | 110% (inactive) | 112% (inactive) | 114% (inactive) | 106% (inactive) | 80.5% (inactive) | 104% (inactive) | 109% (inactive) | 96.9% (inactive) | 102% (inactive)
C[C@@H]1O[C@@H](O[C@H]2CC[C@@]3(C)[C@H](CCC4[C@@H]3C(O)C[C@]3(C)[C@@H](c5ccc(=O)oc5)CC[C@]43O)C2)[C@H](O)[C@H](O)[C@H]1O (some centres undefined) | -78.5% (active) | -94.1% (active) | -70.1% (active) | -63.7% (active) | -63.1% (active) | – | -70.7% (active) | -74.5% (active) | -89.6% (active) | -55.8% (active) | -96.1% (active) | -81.7% (active) | -92% (active) | -46.7% (active) | -66.8% (active) | -55.6% (active) | -76.2% (active) | -79% (active) | -59.4% (active) | -94.2% (active)
